Experimental data published in PubChem BioAssay (NCI).
This is part of a sample that, as a whole, favours compounds with a hit. Of some 79,000 tested, about 15% had one in any assay. Active and inactive are the calls of the source. No stated cut-off is given here; in the data, active means growth inhibition above about 70%; inactive means the rest.

Columns and labels:
[1] = NCI Yeast Anticancer Drug Screen. Data for the wt1 strain (AID 149);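 further: 0% = growth of vehicle-treated wt1 cultures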; details: S. cerevisiae wt1 strain (SPY 50644) growth inhibition, hits give high values
Summary of the method: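 Measured: growth of wt1 yeast under compound versus vehicle treatment, reported as inhibition.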

[2] = NCI Yeast Anticancer Drug Screen. Data for the rad50EPP+ strain (AID 151);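 further: 0% = growth of vehicle-treated control cultures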; details: S. cerevisiae rad50 mutant strain, hits give high values
Summary of the method: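 Read-out is yeast growth inhibition relative to vehicle; cells used were the rad50EPP+ strain.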

[3] = NCI Yeast Anticancer Drug Screen. Data for the mgt1 strain (AID 153); details: S. cerevisiae mgt1 mutant growth inhibition, hits give high values
Summary of the method: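 Measured: inhibition of mgt1 yeast growth by compound, normalized to vehicle-treated cultures.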

[4] = NCI Yeast Anticancer Drug Screen. Data for the rad50 strain (AID 155);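 further: 0% = growth of vehicle-only cultures of the same strain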; details: S. cerevisiae rad50 strain growth inhibition, hits give high values
Summary of the method: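 Growth of the mutant yeast was measured after compound exposure and referenced to vehicle-treated cultures.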

[5] = NCI Yeast Anticancer Drug Screen. Data for the mec2-1 strain (AID 157); details: S. cerevisiae mec2-1 strain, hits give high values
Summary of the method: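 Using mec2-1 yeast: add compound, measure growth, express inhibition versus vehicle-treated cultures.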

[6] = NCI Yeast Anticancer Drug Screen. Data for the rad14 strain (AID 159);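 further: 0% = growth of vehicle-treated control cultures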; details: S. cerevisiae rad14 strain growth inhibition, hits give high values
Summary of the method: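 Here, inhibition of yeast growth was measured after compound exposure, using a strain with a genetic defect in DNA damage repair and vehicle-treated cultures as the reference.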

[7] = NCI Yeast Anticancer Drug Screen. Data for the CLN2oe strain (AID 163);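 further: 0% = growth of vehicle-only control cultures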; details: S. cerevisiae CLN2oe strain, hits give high values
Summary of the method: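 Whole-cell yeast growth assay. A strain engineered for altered cell-cycle control received compound, and inhibition relative to vehicle-treated cultures was recorded.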

[8] = NCI Yeast Anticancer Drug Screen. Data for the cln2 rad14 strain (AID 165);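 further: 0% = growth equal to vehicle treated cultures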; details: S. cerevisiae cln2 rad14 strain, hits give high values
Summary of the method: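 Yeast strain cln2 rad14, bearing defects in cell cycle control and DNA repair, serves as the test system; values reflect growth inhibition compared with vehicle.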

[9] = NCI Yeast Anticancer Drug Screen. Data for the bub3 strain (AID 167); details: S. cerevisiae bub3 mutant strain, hits give high values
Summary of the method: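 Whole-cell yeast assay. The mutant strain was incubated with compounds, and growth inhibition was determined by comparison with vehicle-treated cells.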

[10] = NCI Yeast Anticancer Drug Screen. Data for the wt2 strain (AID 169);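 further: 0% = growth of vehicle-treated yeast cultures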; details: S. cerevisiae wt2 strain growth inhibition, hits give high values
Summary of the method: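 Treated yeast vs. vehicle-treated yeast: growth inhibition determined.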

[11] = NCI Yeast Anticancer Drug Screen. Data for the mlh1 strain (AID 171);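 further: 0% = growth of vehicle-treated control cultures of the same strain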; details: S. cerevisiae mlh1 strain growth inhibition, hits give high values
Summary of the method: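 A yeast strain with a defined genetic lesion serves as the test organism. Cultures receive compound or vehicle, and growth is measured.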

[12] = NCI Yeast Anticancer Drug Screen. Data for the sgs1 strain (AID 173);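 further: 0% = growth of vehicle-only control cultures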; details: S. cerevisiae sgs1 mutant, hits give high values
Summary of the method: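 A genetically defined yeast mutant is incubated with the test compound, and its growth is compared to that of the same strain given vehicle.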

[13] = NCI Yeast Anticancer Drug Screen. Data for the mlh1 rad18 strain (AID 175); details: S. cerevisiae mlh1 rad18 strain growth inhibition, hits give high values
Summary of the method: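 Steps: expose repair-defective yeast to compound; measure growth; express inhibition against vehicle-treated controls.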

[14] = NCI Yeast Anticancer Drug Screen. Data for the rad18 strain (AID 177); details: S. cerevisiae rad18 mutant growth inhibition, hits give high values
Summary of the method: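 Measured value is growth inhibition of a yeast strain bearing a DNA repair alteration, referenced to vehicle-treated cells.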

[15] = at 5.0 µM (retest, dose inferred, filed as 0.5)
[16] = at 50.0 µM (retest, dose inferred, filed as 5.0)

Measured: growth inhibition

CN(C)CCNC(=O)c1cccc2nc3c4ccccc4c4ccccc4c3nc12
active: [1]; at 33.0 µM 97% | [1]; at 100.0 µM 95% | [2]; at 11.0 µM 90% | [2]; at 33.0 µM 96% | [2]; at 100.0 µM 93% | [3]; at 33.0 µM 99% | [3]; at 100.0 µM 95% | [4]; at 11.0 µM 98% | [4]; at 33.0 µM 98% | [4]; [16] 96% | [4]; at 50.0 µM 96.7% | [4]; at 100.0 µM 91% | [5]; at 33.0 µM 99% | [5]; [16] 96% | [5]; at 50.0 µM 95.8% | [5]; at 100.0 µM 94% | [6]; at 33.0 µM 98% | [6]; at 100.0 µM 95% | [7]; at 33.0 µM 97% | [7]; at 100.0 µM 92% | [8]; [16] 95% | [8]; at 50.0 µM 95% | [9]; at 11.0 µM 93% | [9]; at 33.0 µM 97% | [9]; [16] 96% | [9]; at 50.0 µM 95.4% | [9]; at 100.0 µM 92% | [10]; at 33.0 µM 97% | [10]; at 100.0 µM 94% | [11]; at 33.0 µM 98% | [11]; at 100.0 µM 94% | [12]; at 11.0 µM 73% | [12]; at 33.0 µM 98% | [12]; at 100.0 µM 95% | [13]; [16] 97% | [13]; at 50.0 µM 95.2% | [14]; at 11.0 µM 72% | [14]; at 33.0 µM 98% | [14]; at 100.0 µM 93%
inactive: [1]; at 1.2 µM -1% | [1]; at 3.7 µM 2% | [1]; at 11.0 µM 28% | [2]; at 1.2 µM 6% | [2]; at 3.7 µM 25% | [3]; at 1.2 µM 1% | [3]; at 3.7 µM 1% | [3]; at 11.0 µM 43% | [4]; at 1.2 µM -9% | [4]; at 3.7 µM -24% | [4]; [15] 65% | [5]; at 1.2 µM 0% | [5]; at 3.7 µM 1% | [5]; [15] 8% | [5]; at 11.0 µM 35% | [6]; at 1.2 µM 3% | [6]; at 3.7 µM 8% | [6]; at 11.0 µM 67% | [7]; at 1.2 µM 0% | [7]; at 3.7 µM -3% | [7]; at 11.0 µM 29% | [8]; [15] 18% | [9]; at 1.2 µM -1% | [9]; at 3.7 µM 2% | [9]; [15] 7% | [10]; at 1.2 µM 1% | [10]; at 3.7 µM 9% | [10]; at 11.0 µM 29% | [11]; at 1.2 µM 1% | [11]; at 3.7 µM 2% | [11]; at 11.0 µM 53% | [12]; at 1.2 µM 1% | [12]; at 3.7 µM 4% | [13]; [15] 40% | [14]; at 1.2 µM 5% | [14]; at 3.7 µM 11%
